A short description of assay [1]: Nuclear factor erythroid 2-related factor 2/antioxidant responsive element (Nrf2/ARE) small molecule agonists: qHTS cell viability counter screen in human keratinocytes (AID 1919968; active = well fitted curve in the direction sought with a large enough effect in the repeat runs; an effect the other way counts as inactive or inconclusive; note: nearly all actives have a fitted effect of over 55% in size; note: potency is the fitted concentration of half-maximal effect). A digest of the protocol: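 Cells of the KeratinoSens line were plated at 1,500 per well and left for 5 h before compound transfer from DMSO stocks. After a 23 h incubation (37 C, 5% CO2), CellTiter-Fluor was added. Signal was taken as fluorescence intensity 1 h later.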

Assay [2] is described as follows: Nuclear factor erythroid 2-related factor 2/antioxidant responsive element (Nrf2/ARE) small molecule agonists: luciferase reporter gene qHTS assay in human keratinocytes (AID 1919969; note: nearly all actives have a fitted effect of over 35% in size; note: potency is the fitted concentration of half-maximal effect). (In general: Reporter assays use an easily measured gene product as a stand-in for the process of interest.)
Assay [3] concerns the target Gonadotropin-releasing hormone receptor (Homo sapiens) (UniProt P30968). In words: Human gonadotropin-releasing hormone receptor (GnRHR) small molecule agonists, calcium flux assay in GnRHR-HEK293 cells (AID 1920063). Note: nearly all actives have a fitted effect of over 35% in size. A digest of the protocol:
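Compounds dissolved in DMSO are pin-transferred onto dye-loaded GnRHR-HEK293 cells, which were seeded 18 h before at 37 C/5% CO2. Calcium signal is read as fluorescence intensity at 1 s intervals for 3 min.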

For assay [4], the target named is KiSS-1 receptor (Homo sapiens) (UniProt Q969F8). The assay can be described thus: Human kisspeptin (KISS1R) small molecule agonists, calcium flux assay in KISS1R-HEK293 cells (AID 1920064; active = well fitted curve in the direction sought with a large enough effect in the repeat runs; an effect the other way counts as inactive or inconclusive). A digest of the protocol:
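Cell line: HEK293, stable human KISS1R. Dye loading 1 h at 37 C after 18 h culture. Read: kinetic fluorescence, 480/540 nm, 3 min at 1 s intervals.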
(In general: Calcium assays in cells follow changes in intracellular calcium, usually with a dye or a luminescent sensor.)

Assay [5] is described as follows: G protein-coupled receptor (GPCR) small molecule agonists, calcium flux assay: HEK293 wild type cell line counter screen (AID 1920065). A digest of the protocol:
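Tox21 10K compounds, 15 concentrations each in triplicate, pin-transferred in DMSO onto dye-loaded cells; kinetic read at 480/540 nm for 3 min, 1 s intervals.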

A short description of assay [6]: p53 small molecule agonists, cell-based qHTS assay with rat liver microsomes (AID 1963578). An outline of the steps: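 p53RE-bla cells, 4,000/well, pre-incubated 5 h, then given compounds plus rat liver microsomes (0.5 mg/mL final) and NADPH (0.5 mg/mL final). Incubation 16 h at 37 C; beta-lactamase reporter read by LiveBLAzer fluorescence after 2 h at room temperature.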
In general terms: qHTS replaces the single test concentration by a dilution series.

Assay [7] can be described thus: p53 small molecule agonists, cell-based qHTS assay with rat liver microsomes: qHTS cell viability counter screen (AID 1963580). Note: nearly all actives have a fitted effect of over 45% in size. Note: potency is the fitted concentration of half-maximal effect. A digest of the protocol:
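After the beta-lactamase ratio was read, CellTiter-Glo was added to the same wells and luminescence measured at 30 min; cells had been treated 16 h at 37 C with compounds, rat liver microsomes and NADPH (0.5 mg/mL final each).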

Assay [8] can be described thus: p53 small molecule agonists, cell-based qHTS assay: qHTS cell viability counter screen (AID 1963581). Note: nearly all actives have a fitted effect of over 45% in size. Note: potency is the fitted concentration of half-maximal effect. A digest of the protocol:
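ATP content measured by luminescence in HCT-116 p53RE-bla cells treated 16 h at 37 C, same wells as the reporter screen.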

The nature of assay [9]: p53 small molecule agonists, cell-based qHTS assay (AID 1963582; active = well fitted activation curve with a large enough effect in the signal ratio in the repeat runs, not every such curve was filed as active; the % refers to the signal ratio). A digest of the protocol: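 16 h compound exposure (37 C) of p53 response element–bla cells, preceded by 5 h recovery at 37 C/5% CO2; read-out via LiveBLAzer B/G FRET substrate, 2 h RT, fluorescence intensity.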
In assay [10] the target is 5-hydroxytryptamine receptor 2A (Homo sapiens) (UniProt P28223). In words: 5-hydroxytryptamine receptor 2A (HTR2A) small molecule antagonists, cell-based qHTS assay (AID 1963586). Note: nearly all actives have a fitted effect of over 45% in size. A digest of the protocol:
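CHO cells stably expressing human HTR2A were plated for 18 h at 37 C, then loaded with calcium dye for 1 h. Compounds were preincubated 5 min at room temperature before DOI (4 nM solution) was added. Kinetic fluorescence was read for 3 min.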

Assay [11] has the same target. The assay can be described thus: 5-hydroxytryptamine receptor 2A (HTR2A) small molecule agonists, cell-based qHTS assay (AID 1963587). Note: nearly all actives have a fitted effect of over 30% in size. An outline of the steps:
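CHO cells stably expressing human HTR2A, plated 18 h, loaded with calcium dye 1 h at 37 C. Agonist mode: compounds added and intracellular calcium fluorescence recorded kinetically for 2 min at 1 sec intervals.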

Assay [12] deals with Muscarinic acetylcholine receptor M1 (Homo sapiens) (UniProt P11229). The assay can be described thus: Cholinergic receptor muscarinic 1 (CHRM1) small molecule antagonists, cell-based qHTS assay (AID 1963588). Note: nearly all actives have a fitted effect of over 40% in size. An outline of the steps: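 Compounds were tested at 15 concentrations in three independent runs. Dye-loaded CHRM1-CHO cells were exposed 5 min at room temperature before stimulation by acetylcholine added at 50nM. Intracellular calcium was read kinetically on FDSS for 3 min.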

Assay [13] has the same target. The assay can be described thus: Cholinergic receptor muscarinic 1 (CHRM1) small molecule agonists, cell-based qHTS assay (AID 1963589). Note: nearly all actives have a fitted effect of over 35% in size. A digest of the protocol:
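Homogeneous fluorescence calcium flux, agonist mode. Human M1-expressing CHO cells; compound dosed at 15 concentrations, three independent runs; signal sampled every 1 sec.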

The nature of assay [14]: cAMP Responsive Elements (CRE) small molecule agonists, cell-based qHTS assay (AID 1963590). An outline of the steps: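 HEK 293T cells stably bearing CRE-bla were plated at 2,000 cells per well and rested 18 h. Compounds, positive controls or DMSO were added for 3 h at 37 C. LiveBLAzer B/G substrate was then loaded for 2 h at room temperature.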
Assay [15] is described as follows: cAMP Responsive Elements (CRE) small molecule antagonists, cell-based qHTS assay (AID 1963591; active = well fitted inhibition curve with a large enough effect in the signal ratio in the repeat runs, not every such curve was filed as active; the % refers to the signal ratio). A digest of the protocol:
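First, CRE-bla HEK293T cells settled 18 h at 37 C. Next, compound and 0.25 uM final NKH477 were applied for 3 h. Last, LiveBLAzer B/G substrate was loaded for 2 h at room temperature.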

Assay [16] addresses Beta-2 adrenergic receptor (Homo sapiens) (UniProt P07550). In words: Adrenergic beta2 receptor (ADRB2) small molecule antagonists, cell-based qHTS assay (AID 1963592). Note: series mostly up to about 92 µM; nearly all actives have a fitted effect of over 50% in size. A digest of the protocol: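 Assay format: CHO-ADRB2 cells, 18-20hr seeding at 37C/5% CO2, then compound plus 1nM isoproterenol agonist mix for 0.5hr RT. Homogeneous time-resolved fluorescence cAMP detection after 1hr, expressed as 665/615 nm ratio.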

Assay [17] can be described thus: p53 small molecule agonists, cell-based qHTS assay with human liver microsomes: qHTS cell viability counter screen (AID 1963579). Note: nearly all actives have a fitted effect of over 45% in size. An outline of the steps:
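p53RE-bla cells, 4,000/well, dosed 5 hours after plating, with human liver microsomes (0.5 mg/mL final) plus NADPH (0.5 mg/mL final), 16 hours at 37 C. Viability read as CellTiter-Glo luminescence after 30 min at room temperature.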

For assay [18], the target named is Beta-2 adrenergic receptor (Homo sapiens) (UniProt P07550). The assay can be described thus: Adrenergic beta2 receptor (ADRB2) small molecule agonists, cell-based qHTS assay (AID 1963593).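 Note: CHO cells stably overexpressing human ADRB2.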 A digest of the protocol:
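CHO cells stably over-expressing ADRB2 were plated overnight at 37C, then dosed with compounds plus a stimulation mix containing 100uM IBMX and 25uM Ro-20-1724 for 0.5hr at room temperature. cAMP was measured by HTRF competition, 1hr.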

In assay [19] the target is D(2) dopamine receptor (Homo sapiens) (UniProt P14416). In words: Dopamine D2 receptor (DRD2) small molecule agonists, cell-based qHTS assay (AID 1963594). Note: nearly all actives have a fitted effect of over 35% in size. Note: potency is the fitted concentration of half-maximal effect. A digest of the protocol:
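HEK293 cells stably expressing human DRD2, pre-treated with PDE inhibitor Ro20-1724 (0.1 mM final) and compound 10 min at room temperature, then stimulated with NKH477 (200nM […]) for 30 min. cAMP read by HTRF (665/620 nm).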

For assay [20] the target is unchanged. The assay can be described thus: Dopamine D2 receptor (DRD2) small molecule antagonists, cell-based qHTS assay (AID 1963595; active = well fitted inhibition curve with a large enough effect in the signal ratio in the repeat runs, with a control signal flat; the % refers to the signal ratio). A digest of the protocol:
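Stable D2 receptor HEK293 line, 24 h after seeding. Compound preincubated 10 min, then quinpirole (12 nM) with forskolin analogue NKH477 (200 nM), 30 min, room temperature. Detection by time-resolved FRET of cAMP.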

Each structure is given as a SMILES string. Inconclusive results are not listed. The source made the active and inactive calls. Unless noted, calls come from the whole dose curve.

Sequence of Muscarinic acetylcholine receptor M1 (Homo sapiens) (P11229 whole entry, looked up): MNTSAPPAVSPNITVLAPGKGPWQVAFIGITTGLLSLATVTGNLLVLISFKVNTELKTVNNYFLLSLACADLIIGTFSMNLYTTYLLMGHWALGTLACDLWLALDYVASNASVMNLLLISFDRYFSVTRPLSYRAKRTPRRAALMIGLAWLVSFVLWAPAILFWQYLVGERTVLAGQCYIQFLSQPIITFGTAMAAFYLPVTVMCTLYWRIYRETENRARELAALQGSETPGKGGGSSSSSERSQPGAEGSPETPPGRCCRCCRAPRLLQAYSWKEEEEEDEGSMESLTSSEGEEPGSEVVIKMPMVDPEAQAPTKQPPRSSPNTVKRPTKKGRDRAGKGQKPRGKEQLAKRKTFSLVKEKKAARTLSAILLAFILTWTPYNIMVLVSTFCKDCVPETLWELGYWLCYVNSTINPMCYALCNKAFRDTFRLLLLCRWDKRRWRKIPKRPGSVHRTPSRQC
Sequence of D(2) dopamine receptor (Homo sapiens) (P14416 whole entry, looked up): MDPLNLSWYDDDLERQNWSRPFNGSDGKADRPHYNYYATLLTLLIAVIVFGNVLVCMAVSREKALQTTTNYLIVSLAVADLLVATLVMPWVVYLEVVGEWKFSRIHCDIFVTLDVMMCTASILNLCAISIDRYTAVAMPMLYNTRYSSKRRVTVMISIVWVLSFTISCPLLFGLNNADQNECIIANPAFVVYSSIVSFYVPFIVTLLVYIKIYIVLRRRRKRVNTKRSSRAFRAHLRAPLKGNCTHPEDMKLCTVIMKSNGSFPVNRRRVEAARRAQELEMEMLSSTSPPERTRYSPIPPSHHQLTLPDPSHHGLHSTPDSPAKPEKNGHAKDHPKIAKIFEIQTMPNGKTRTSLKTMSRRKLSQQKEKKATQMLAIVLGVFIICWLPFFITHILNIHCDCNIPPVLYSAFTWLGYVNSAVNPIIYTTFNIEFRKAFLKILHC
Sequence of Gonadotropin-releasing hormone receptor (Homo sapiens) (P30968 whole entry, looked up): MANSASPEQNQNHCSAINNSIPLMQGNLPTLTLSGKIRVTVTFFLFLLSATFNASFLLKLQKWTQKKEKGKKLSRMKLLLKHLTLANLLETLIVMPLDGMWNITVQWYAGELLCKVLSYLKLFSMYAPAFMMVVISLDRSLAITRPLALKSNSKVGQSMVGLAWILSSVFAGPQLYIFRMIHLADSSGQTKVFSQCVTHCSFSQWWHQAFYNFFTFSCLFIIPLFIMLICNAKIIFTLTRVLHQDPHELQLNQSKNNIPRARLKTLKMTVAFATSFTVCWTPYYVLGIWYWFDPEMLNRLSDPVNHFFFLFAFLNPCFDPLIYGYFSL
Sequence of KiSS-1 receptor (Homo sapiens) (Q969F8 whole entry, looked up): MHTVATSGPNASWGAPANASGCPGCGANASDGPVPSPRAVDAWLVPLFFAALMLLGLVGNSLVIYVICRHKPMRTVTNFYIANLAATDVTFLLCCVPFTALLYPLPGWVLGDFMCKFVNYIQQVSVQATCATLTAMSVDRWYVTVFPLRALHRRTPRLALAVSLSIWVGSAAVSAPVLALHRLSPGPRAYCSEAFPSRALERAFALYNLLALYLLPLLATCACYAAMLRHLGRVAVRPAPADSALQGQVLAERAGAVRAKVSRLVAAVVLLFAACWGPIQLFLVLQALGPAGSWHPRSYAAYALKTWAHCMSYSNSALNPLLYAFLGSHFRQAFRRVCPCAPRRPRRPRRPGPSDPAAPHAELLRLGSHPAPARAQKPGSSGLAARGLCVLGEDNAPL
Sequence of Beta-2 adrenergic receptor (Homo sapiens) (P07550 whole entry, looked up): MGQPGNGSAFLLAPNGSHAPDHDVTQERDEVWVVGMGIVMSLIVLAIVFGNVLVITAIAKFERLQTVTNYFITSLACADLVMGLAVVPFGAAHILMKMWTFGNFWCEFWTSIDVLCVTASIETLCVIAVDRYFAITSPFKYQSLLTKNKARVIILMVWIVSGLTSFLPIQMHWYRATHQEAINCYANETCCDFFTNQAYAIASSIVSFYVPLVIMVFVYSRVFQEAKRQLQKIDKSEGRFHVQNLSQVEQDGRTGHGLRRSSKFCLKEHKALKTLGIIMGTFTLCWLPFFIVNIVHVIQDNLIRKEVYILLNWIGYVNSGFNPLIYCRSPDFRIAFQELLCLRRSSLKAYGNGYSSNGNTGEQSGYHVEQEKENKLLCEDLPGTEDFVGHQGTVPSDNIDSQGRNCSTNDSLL
Sequence of 5-hydroxytryptamine receptor 2A (Homo sapiens) (P28223 whole entry, looked up): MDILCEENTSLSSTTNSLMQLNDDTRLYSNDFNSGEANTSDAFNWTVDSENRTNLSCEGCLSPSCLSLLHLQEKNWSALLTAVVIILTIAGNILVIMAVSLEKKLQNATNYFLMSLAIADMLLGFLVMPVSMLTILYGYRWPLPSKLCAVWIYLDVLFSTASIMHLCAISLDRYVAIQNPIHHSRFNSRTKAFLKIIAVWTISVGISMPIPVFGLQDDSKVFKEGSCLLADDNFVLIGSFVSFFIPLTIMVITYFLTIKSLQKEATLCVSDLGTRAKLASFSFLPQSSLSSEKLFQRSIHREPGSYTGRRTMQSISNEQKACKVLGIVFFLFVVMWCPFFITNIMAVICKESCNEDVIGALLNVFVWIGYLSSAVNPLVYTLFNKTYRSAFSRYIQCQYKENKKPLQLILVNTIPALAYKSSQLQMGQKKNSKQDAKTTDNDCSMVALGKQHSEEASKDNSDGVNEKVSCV

Regarding `O=C(O)C(F)(F)C(F)(F)C(F)(F)C(F)(F)C(F)(F)C(F)(F)C(F)(F)C(F)(F)C(F)(F)F`, the Potency entry in [1], in [2], in assay [3], in assay [4], in assay [5] and in [6] was “inactive” each time. Further, the Potency entry in assay [7], in assay [8], in assay [9], in assay [10], in assay [11] and in assay [12] was “inactive” throughout. The Potency result in [13], in assay [14], in assay [15] and in assay [16] was “inactive” throughout.

`O=C(N[C@H]1N=C(c2ccccc2F)c2cccc3c2N(CC3)C1=O)c1cc2ccccc2[nH]1`: the Potency result in assay [1], in assay [2], in [3], in [4], in assay [5] and in assay [6] was “inactive” throughout. Further, the Potency entry in assay [17], in assay [10], in assay [11], in assay [12], in assay [13] and in assay [14] was “inactive” throughout. Also, the Potency result in [15], in [16], in [18] and in assay [20] was “inactive” in each case. In addition, the Potency in assay [19] is 8.74 µM (active).

Turning to `CCCCc1c(C)nc(NCC)nc1OS(=O)(=O)N(C)C`, the Potency entry in [1], in assay [2], in [3], in [4], in [5] and in assay [6] was “inactive” throughout. Moreover, the Potency result in assay [17], in assay [8], in [10], in assay [11], in assay [13] and in assay [16] was “inactive” each time. In addition, the Potency entry in [20] is “inactive”.

In the case of `CC(=O)C(Cl)C(=O)N(C)C` (stereo not given), the Potency result in assay [1], in [3], in assay [4], in [5], in [6] and in assay [7] was “inactive” throughout. The Potency result in assay [9], in assay [10], in assay [11], in assay [12], in assay [13] and in [14] was “inactive” throughout. Besides, the Potency entry in [15], in assay [16], in [18], in assay [19] and in assay [20] was “inactive” throughout. Moreover, in assay [2], the Potency was 68.6 µM (active).

Consider `C=CC(=O)OCCN(C)C`, for which the Potency entry in assay [1], in assay [2], in [3], in [4], in assay [5] and in assay [6] was “inactive” each time. Also, the Potency result in assay [7], in assay [8], in assay [9], in assay [11], in [12] and in assay [13] was “inactive” in each case. Moreover, the Potency entry in assay [14], in [15], in assay [16], in assay [19] and in assay [20] was “inactive” each time.

For `CC(C)=CCOc1c2occc2cc2ccc(=O)oc12`, the Potency result in [1], in assay [2], in assay [3], in [4], in [5] and in assay [6] was “inactive” each time. Further, the Potency entry in assay [7], in assay [8], in assay [9], in assay [10], in assay [11] and in [13] was “inactive” each time. Moreover, the Potency entry in assay [15], in assay [16], in assay [18], in assay [19] and in assay [20] was “inactive” in each case.

For `CCCOC(=O)Cc1ccc(OCC(=O)N(CC)CC)c(OC)c1`, the Potency result in assay [1], in [2], in assay [3], in assay [4], in [5] and in assay [6] was “inactive” in each case. Also, the Potency result in [7], in assay [8], in assay [9], in assay [11], in assay [12] and in assay [13] was “inactive” throughout. Moreover, the Potency result in [14], in assay [15], in assay [16] and in assay [20] was “inactive” each time. Further, the Potency in [19] is 0.282 µM (active).

Consider `O=[N+]([O-])c1cc(C(F)(F)F)c(Cl)c([N+](=O)[O-])c1Cl`, for which the Potency in [1] is 24.3 µM (active); in [2], 9.69 µM (active); in [7] it was 36.3 µM (active); in [8] it was 16.2 µM (active). Moreover, the Potency entry in assay [3], in assay [4], in assay [5], in [6], in [10] and in [11] was “inactive” throughout. Further, the Potency entry in [12], in assay [13], in assay [16], in assay [19] and in assay [20] was “inactive” in each case.

These data come from PubChem BioAssay (Tox21).
